Experimental data reported in PubChem BioAssay AID778 (Sanford-Burnham Center for Chemical Genomics, 2007).
Screen size: about 96,000 compounds; about 20,000 (21%) were called active.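 Rule for the calls: active = CYP2C19 inhibition above a set limit at 5 µM in the primary screen (cut at about 50% in these data); inactive = the rest.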 These entries were drawn from the full list.

Each compound was assayed against Cytochrome P450 2C19 (Homo sapiens) (UniProt P33261) (assay: blockers of cytochrome P450 2C19 activity – biochemical, luminescence, ADME assay, primary screen (AID 778;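 note: plate controls were negative control wells for no effect and 2.5 mM tranylcypromine positive control for full effect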)). Conditions: CYP2C19 Supersomes, luciferin-H EGE luminescence, 30 min; at 5 µM; stronger effect = higher value.
Cytochrome P450 2C19 (Homo sapiens), sequence (P33261 whole entry, looked up): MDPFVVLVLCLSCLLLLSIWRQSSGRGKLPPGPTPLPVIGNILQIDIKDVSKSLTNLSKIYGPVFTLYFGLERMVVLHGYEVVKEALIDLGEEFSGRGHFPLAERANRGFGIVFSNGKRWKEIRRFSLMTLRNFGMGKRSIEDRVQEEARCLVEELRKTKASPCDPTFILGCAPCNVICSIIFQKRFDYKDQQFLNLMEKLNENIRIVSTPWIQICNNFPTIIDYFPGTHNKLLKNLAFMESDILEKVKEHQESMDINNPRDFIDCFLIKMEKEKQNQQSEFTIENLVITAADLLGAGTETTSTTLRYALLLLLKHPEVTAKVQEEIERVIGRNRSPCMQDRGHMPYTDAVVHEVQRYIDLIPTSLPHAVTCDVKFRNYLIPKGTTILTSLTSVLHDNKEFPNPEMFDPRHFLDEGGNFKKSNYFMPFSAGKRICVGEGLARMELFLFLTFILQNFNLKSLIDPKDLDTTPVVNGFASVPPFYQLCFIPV

Structure (SMILES) | inhibition
O=C(C1CC1)N1CCN=C1SCc1ccc(Cl)cc1 | 98.5% (active)
O=C(Oc1ccc([N+](=O)[O-])cc1)c1ccc2ccccc2n1 | 0% (inactive)
Cc1[nH]n(-c2ccc([N+](=O)[O-])cc2)c(=O)c1C=NCCN1CCN(C(=O)c2ccccc2F)CC1 | 9.2% (inactive)
COC(=O)C1=C(C)Nc2ncnn2C1c1ccco1 (stereo unspecified) | -5.4% (inactive)
CCC(C)Sc1nc2c(c(=O)[nH]c(=O)n2C)n1CC(O)COc1cccc2ccccc12 (stereo unspecified) | 14.5% (inactive)
N#Cc1ccc(OCCN2C(=O)NC3(CCSC3)C2=O)cc1 (stereo unspecified) | -8.7% (inactive)
CC(C)NS(=O)(=O)c1ccc(NC(=O)C2CCCCC2)cc1 | 13.3% (inactive)
CCOC(=O)c1nnn(-c2nonc2OC)c1-c1ccccc1 | 60.7% (active)
COCn1c(COc2ccccc2)nc2ccccc21 | 51.4% (active)
COc1ccc(C(=O)NC(=S)NNC(=O)CCc2ccccc2)cc1 | -0.6% (inactive)
Cc1nc(NC(=O)CCC(=O)O)sc1C(=O)N(C)C | -12.7% (inactive)
CCC(C(=O)NCc1ccc(OC)cc1)n1nc(C)n2c(cc3occc32)c1=O (stereo unspecified) | 58.8% (active)
COc1ccc(OC)c(NC(=O)CCN2CCC(C)CC2)c1 | 89.8% (active)
CC1CC(c2ccccc2)n2nc(NC(=O)c3cccs3)nc2N1 (stereo unspecified) | 7.3% (inactive)
Cn1c(=O)c2c(nc(N3CCCCCC3)n2CC(=O)c2ccc(Br)cc2)n(C)c1=O | 0.8% (inactive)
CCCSc1nc(NCc2ccco2)c2c3c(sc2n1)COC(C)(CC)C3 (stereo unspecified) | 13.8% (inactive)
CC1(C)CC(=O)NC=C(c2ccccc2)C1 | 23.8% (inactive)
N#CCCn1cnc2ccccc21 | 1.7% (inactive)
CC1(C)Oc2ccc(C(=O)N3CCOCC3)cc2N(CC(=O)Nc2ccccc2)C1=O | 30.3% (inactive)
CC(=O)NC1CC2CCCC(C1)N2CC(=O)Nc1ccccc1 (stereo unspecified) | 11.5% (inactive)
CCN(CC)C(=O)CSc1nnc(CNc2ccc(F)cc2)n1Cc1ccco1 | -8.4% (inactive)
CCOC(=O)N1CCC(NC(=O)Cn2cc3c(n2)CCCCC3)CC1 | 1.5% (inactive)
COc1cccc(NC(=O)c2ccccc2SC)c1 | 6.7% (inactive)
Cc1ccc(C(c2nnnn2C(C)(C)C)N2CCc3ccccc3C2)cc1 (stereo unspecified) | 14.4% (inactive)

Structure (SMILES) | inhibition
N#CC1=C(N)Oc2c(sc3ccccc23)C1c1ccco1 (stereo unspecified) | 22.6% (inactive)
CSc1nnc2c(n1)OC(c1cn(C)c3ccccc13)N(C(C)=O)c1ccccc1-2 (stereo unspecified) | 0.8% (inactive)
COc1ccc2c(c1)SC(C)CC2=O (stereo unspecified) | 79.6% (active)
COc1cccc(-c2nnc(N(C)C(=O)c3ccno3)s2)c1 | 11.1% (inactive)
Cn1c(=O)cc(SCC(=O)N2CCCC2)c2cc(Cl)ccc21 | -7.5% (inactive)
C/C(N)=C(\C#N)C(=O)NCCc1ccccn1 | -6.3% (inactive)
Fc1ccccc1OCCSc1nc2ccccc2o1 | 46.8% (inactive)
CCOc1ccc2nc(NC(=O)CSc3nc4c(c(=O)n(C)c(=O)n4C)n3CC)sc2c1 | 32.4% (inactive)
CCOC(=O)N1CCN(CC(=O)c2c(C)[nH]c3ccccc23)CC1 | 88% (active)
COc1ccc(S(=O)(=O)N2CCN(C(=O)c3cccs3)CC2)cc1OC | 43.6% (inactive)
Cc1[nH]c(=O)c(C(=O)/C=C/c2ccccc2)c2c1CCCC2 | 80.5% (active)
CCC(C)OC(=O)C(C)Oc1ccc(-c2ccccc2)cc1 (stereo unspecified) | 0.6% (inactive)
C[C@@H](Nc1nc(-c2ccccc2)nc2c1oc1ccccc12)C(=O)O | 1.5% (inactive)
O=C(COc1ccc2c(C(F)(F)F)cc(=O)oc2c1)Nc1ccc2c(c1)OCCO2 | -8.9% (inactive)
O=C(c1ccccc1)C(Cn1cncn1)C(Sc1ccccc1)c1ccccc1 (stereo unspecified) | 99.3% (active)
C=CCNc1nnc(C)c2ccccc12 | -10.2% (inactive)
COc1ccc(C2C(C#N)=C(/N=C/N3CCOCC3)OC3=C2C(=O)CC(C)(C)C3)cc1OC (stereo unspecified) | 21% (inactive)
C[N+]1(CCNC(=O)/C=N/O)CCCCC1 | 3.7% (inactive)
Cc1nn(C)c(C)c1S(=O)(=O)N1CCc2ccccc21 | 43.3% (inactive)
O=C(c1ccco1)N1CCN(CC(=O)N(C2CCCCC2)C2CCS(=O)(=O)C2)CC1 (stereo unspecified) | -21.3% (inactive)
Cn1cnc([N+](=O)[O-])c1Sc1ccccc1 | 30.3% (inactive)
Nc1c(-c2cccc(Cl)c2)cnn1-c1cccc([N+](=O)[O-])c1 | 24% (inactive)
CCOc1ccc(NC(=O)c2ccccc2NS(C)(=O)=O)cc1 | 16.2% (inactive)
O=C(CSc1nc(-c2ccco2)cc(C(F)(F)F)n1)NCc1cccs1 | 8.5% (inactive)

Structure (SMILES) | inhibition
Cc1ccc(C(=O)Nc2ccccc2C(=O)NC2CCCCC2)cc1S(=O)(=O)N1CCOCC1 | 21.5% (inactive)
CN1CCN(c2ccc(NC(=O)COc3ccc(Cl)cc3Cl)cc2)CC1 | 17.9% (inactive)
O=C(NCCc1ccco1)c1nn(Cc2ccccc2)c(=O)c2ccccc12 | -8.3% (inactive)
O=C(CCC(=O)OCC(F)(F)C(F)F)NCc1ccccc1 | 71.6% (active)
CCN(CC)S(=O)(=O)c1ccc(N2CCOCC2)c(C(=O)O)c1 | 9.1% (inactive)
CSCc1cc(N(C)C)nc(SCc2ccc(Cl)cc2Cl)n1 | 40.2% (inactive)
O=C(CNCCO)NC12CC3CC(CC(C3)C1)C2 | 0.8% (inactive)
COc1ccc2[nH]c(=O)c(CN(Cc3nnnn3CCc3ccccc3)CC3CCCO3)cc2c1 (stereo unspecified) | 77.7% (active)
Cc1nc(N2CCOCC2)nc2c1CCCC2 | 28.5% (inactive)
CCOC(=O)c1cnn(Cc2ccccc2Cl)c1N | 30.5% (inactive)
CCOc1ccccc1NC(=O)C1CCC(CNc2c(N3CCOCC3)c(=O)c2=O)CC1 (stereo unspecified) | -13.1% (inactive)
CC(=O)c1nc(N2C(=O)C3CC=C(C)CC3C2=O)sc1C (stereo unspecified) | -13.9% (inactive)
COc1ccc(N(CC(=O)N/N=C/c2cccs2)S(=O)(=O)c2ccc(OC)c(OC)c2)cc1 | 99.3% (active)
O=C(NC1(C(F)(F)F)N=C2SCCN2C1=O)c1ccco1 (stereo unspecified) | -15.5% (inactive)
CC(C)c1ccc(NS(=O)(=O)c2cn(C)c(=O)n(C)c2=O)cc1 | 34% (inactive)
Cc1cc2c(cc1C)NC(c1ccccn1)C1=C(CC(C)(C)CC1=O)N2 (stereo unspecified) | 1.3% (inactive)
CC(=O)c1cc2c(cc1NC(=O)CN1CCCCCC1)OCO2 | 15.4% (inactive)
CC(C)c1nnc(NC(=O)C2CCCN2S(=O)(=O)c2ccc(Cl)cc2)s1 (stereo unspecified) | 17.2% (inactive)
CC1(C)Cc2c(sc3nc4n(c(=N)c23)CCCCC4)CO1 | -6.4% (inactive)
CCOc1cc(C(=S)N2CCOCC2)ccc1O | 12.3% (inactive)
Cc1cccc(NC(=O)COc2ccccc2C)n1 | 32% (inactive)
O=C(O)Cc1ccc(NC(=O)c2cccs2)cc1 | 1.3% (inactive)
CCc1nnc(NC(=O)c2ccc(S(=O)(=O)NC3CCCCC3)cc2)s1 | 14.5% (inactive)
COc1ccc(N2CCN(C3CC(=O)N(c4ccc5c(c4)OCCO5)C3=O)CC2)cc1 (stereo unspecified) | 9.7% (inactive)

Structure (SMILES) | inhibition
CC(C)(C)n1nc2c(c1NC(=O)c1ccc(S(=O)(=O)N3CCCC3)cc1)CS(=O)C2 (stereo unspecified) | 10.7% (inactive)
CCOc1ccc(OCC)c(NC(=O)C(NS(=O)(=O)c2ccc3c(c2)oc(=O)n3C)C(C)C)c1 (stereo unspecified) | 20.9% (inactive)
CC1C(c2ccccc2)=[N+]([O-])C2(CCCC2)N1O (stereo unspecified) | 18.6% (inactive)
O=C(C1CCN(S(=O)(=O)Cc2ccccc2)CC1)N1CCCc2ccccc21 | 61.9% (active)
CSc1ccccc1NC(=O)c1cc(C2CC2)on1 | 31.1% (inactive)
OCCNc1nc2ccccc2[nH]1 | -4.7% (inactive)
O=C(CSc1nnnn1-c1ccc2c(c1)CCC2)Nc1ccc2c(c1)OCCO2 | -2.7% (inactive)
O=C(NCc1ccc(Cl)cc1)c1cc(=O)nc2sc(-c3ccccc3)nn12 | 4.6% (inactive)
O=c1c2ccccc2nc(N/N=C/c2ccccc2)n1O | -14.2% (inactive)
ONC(=Nc1ccccc1)c1ccccc1Cl | 32.8% (inactive)
CCOC(=O)C1(S(=O)(=O)c2ccc(Cl)cc2)CCN(Cc2ccccc2)CC1 | 42.5% (inactive)
COc1ccc(-c2cc(C)nc3nc(N)nn23)cc1 | -16.3% (inactive)
COc1ccc(CCn2c(-c3ccco3)nc3nc4ccccc4nc32)cc1OC | 16.7% (inactive)
COc1ccc2c(c1)CCc1c(C(=O)N3CCc4ccccc4C3)noc1-2 | 74.1% (active)
COc1ccc(C(=O)Nc2ccccc2C(=O)N/N=C/c2ccccc2OC)cc1 | -5.9% (inactive)
CCn1cc(C(=O)NCc2ccc(OC)cc2OC)c(=O)c2ccc(C)nc21 | 66.3% (active)
COCCNC(=O)C(c1ccc(C)o1)N(Cc1cccs1)C(=O)c1snc(C(N)=O)c1N (stereo unspecified) | 2.1% (inactive)
COc1ccccc1N1CCN(C(=O)c2c(-c3c(Cl)cccc3Cl)noc2C)CC1 | 78.9% (active)
COc1ccc(CC(=O)Nc2nc3n(n2)C(c2ccccc2)CC(=O)N3)cc1OC (stereo unspecified) | -4.1% (inactive)
CC1=C(C(=O)OCc2ccccc2)C(c2ccco2)n2ncnc2N1 (stereo unspecified) | 90.2% (active)
COc1cc(C(=O)N(Cc2ccc(N(C)C)cc2)C2CCS(=O)(=O)C2)cc(OC)c1OC (stereo unspecified) | 19% (inactive)
FC(F)(F)c1cnc(Oc2ccccc2-c2nnc(-c3ccc(Cl)cc3)o2)c(Cl)c1 | 66.1% (active)
CCc1ccc(CNC(=O)C2CCCN(c3nc4ccccc4o3)C2)cc1 (stereo unspecified) | 65.8% (active)
N#C/C(=C(\O)CCl)c1nnc2n1CCCCC2 | 3.5% (inactive)
